Hit rate of the full screen: of about 70,000 compounds, about 120 (0.17%) were called active. No stated cut-off is given here; in the data, active means inhibition above about 34%; inconclusive means no clear call, values can overlap the other calls; inactive means below about 11%. The list comes from a sample in which actives are over-represented; it also holds similar structures and randomly drawn compounds.

Isocitrate dehydrogenase [NADP] cytoplasmic (Homo sapiens), sequence (O75874 whole entry R132H): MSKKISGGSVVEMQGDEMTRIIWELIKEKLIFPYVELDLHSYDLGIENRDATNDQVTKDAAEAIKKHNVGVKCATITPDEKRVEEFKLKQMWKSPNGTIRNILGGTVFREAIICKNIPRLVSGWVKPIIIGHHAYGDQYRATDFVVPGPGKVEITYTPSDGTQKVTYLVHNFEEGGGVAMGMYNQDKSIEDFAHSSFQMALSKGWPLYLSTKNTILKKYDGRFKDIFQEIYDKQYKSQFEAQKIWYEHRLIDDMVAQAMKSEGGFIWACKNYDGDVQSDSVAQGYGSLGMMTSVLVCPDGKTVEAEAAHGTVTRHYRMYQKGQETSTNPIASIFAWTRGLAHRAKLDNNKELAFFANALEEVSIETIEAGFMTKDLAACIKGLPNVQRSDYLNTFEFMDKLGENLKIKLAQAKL

The assay addresses Isocitrate dehydrogenase [NADP] cytoplasmic (Homo sapiens) (UniProt O75874). Description: PubChem AID 624101.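 Further: 0% = DMSO and 100% = no enzyme.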 The conditions noted are these: IDH1 R132H reductase, diaphorase/resazurin fluorescence, 60 min; at 10 µM; active compounds read high. Background: Alamar Blue is a resazurin reagent that responds to reducing activity.
What is called inhibition is the drop in the measured response relative to a control, in per cent. For `COCc1cn(CC[C@H]2CC[C@H](NC(=O)c3ccncc3)[C@H](CO)O2)nn1`, the inhibition was 0.111% (inactive).

As for `CO[C@@H]1CN(C)C(=O)c2ccc(NS(=O)(=O)c3cccc(Cl)c3)cc2OC[C@H](C)NC[C@H]1C`, the inhibition is -0.827% (inactive).

As to `O=C(NCC[C@@H]1CC[C@H](NS(=O)(=O)c2cccc(F)c2)[C@H](CO)O1)c1cnccn1`, the inhibition is -0.0355% (inactive).

As to `O=C(C[C@H]1CC[C@@H](NC(=O)Nc2ccc(C(F)(F)F)cc2)[C@H](CO)O1)NCc1cc(F)cc(F)c1`, the inhibition was 0.19% (inactive).

For the compound `CO[C@@H]1CN(C)C(=O)c2cc(NC(=O)Nc3cc(F)ccc3F)ccc2OC[C@H](C)N(C)C[C@@H]1C`, the inhibition is -0.288% (inactive).

`COc1cccc(-c2ccc3c(c2)O[C@H](CN(C)C(=O)C2CCOCC2)[C@H](C)CN([C@H](C)CO)S3(=O)=O)c1`: the inhibition is -1.58% (inactive).

Consider `CO[C@H]1CN(C)C(=O)c2cc(NC(=O)Nc3ccccc3)ccc2OC[C@@H](C)N(C(=O)Nc2c(C)noc2C)C[C@@H]1C`, for which the inhibition was -0.138% (inactive).

`Cc1ccc(S(=O)(=O)N[C@@H]2CC[C@H](CCn3cc(C4(O)CCCC4)nn3)O[C@H]2CO)cc1`: the inhibition is 0.172% (inactive).

Take `O=C(N[C@H]1CC[C@@H](CCNS(=O)(=O)c2ccc(F)cc2)O[C@@H]1CO)c1ccccn1`: the inhibition was 0.234% (inactive).

As for `CCNC(=O)C[C@@H]1CC[C@H](NC(=O)NC2CCCCC2)[C@H](CO)O1`, the inhibition is 0.102% (inactive).

Regarding `CC(=O)N(C)C[C@@H]1Oc2cc(-c3cncnc3)ccc2S(=O)(=O)N([C@@H](C)CO)C[C@H]1C`, the inhibition is 1.05% (inactive).

On to `CO[C@@H]1CN(C)C(=O)c2cc(NC(=O)c3ccccc3F)ccc2OC[C@H](C)NC[C@@H]1C`, for which the inhibition is 0.217% (inactive).

On to `COc1ccc(NC(=O)N[C@H]2CC[C@H](CCn3cc(-c4ccccc4F)nn3)O[C@H]2CO)cc1`, for which the inhibition was -0.29% (inactive).

As to `CCCC(=O)Nc1ccc2c(c1)OC[C@H](C)N(CCC(F)(F)F)C[C@@H](C)[C@H](OC)CN(C)C2=O`, the inhibition is -0.114% (inactive).

Take `CO[C@H]1CN(C)C(=O)c2ccc(NC(=O)C3CC3)cc2OC[C@@H](C)N(C(=O)c2ccccn2)C[C@@H]1C`: the inhibition was 0.315% (inactive).

For `CO[C@@H]1CN(C)C(=O)c2ccc(NC(=O)c3ccc(F)cc3)cc2OC[C@H](C)N(C)C[C@H]1C`, the inhibition was 0.002% (inactive).

On to `C[C@@H]1CN([C@H](C)CO)C(=O)c2cc(-c3ccccc3)cnc2O[C@H]1CN(C)C(=O)Nc1ccccc1`, for which the inhibition was -0.031% (inactive).

Take `CO[C@@H]1CN(C)C(=O)c2ccc(NC(=O)Nc3ccccc3)cc2OC[C@@H](C)N(C(=O)Nc2c(C)noc2C)C[C@@H]1C`: the inhibition is -0.183% (inactive).

Turning to `Cc1cccc(S(=O)(=O)N[C@H]2CC[C@@H](CCNS(=O)(=O)c3ccccc3F)O[C@H]2CO)c1`, the inhibition is 0.059% (inactive).

For `C[C@@H]1CN([C@@H](C)CO)S(=O)(=O)c2ccc(C#CCC3CCCC3)cc2O[C@@H]1CN(C)C`, the inhibition was -1.79% (inactive).

Consider `O=C(N[C@H]1CC[C@@H](CCNS(=O)(=O)c2ccccc2)O[C@H]1CO)c1cccnc1`, for which the inhibition was -0.222% (inactive).

On to `CO[C@H]1CN(C)C(=O)c2cc(NS(=O)(=O)c3ccc(C)cc3)ccc2OC[C@H](C)NC[C@H]1C`, for which the inhibition is 0.218% (inactive).

With `Cc1ccc(S(=O)(=O)NCC[C@@H]2CC[C@H](NC(=O)c3ccccn3)[C@H](CO)O2)cc1`, the inhibition was -0.387% (inactive).

As for `CO[C@H]1CN(C)C(=O)c2cc(NS(=O)(=O)CC(F)(F)F)ccc2OC[C@@H](C)N(Cc2nccs2)C[C@@H]1C`, the inhibition is 0.457% (inactive).

Turning to `O=C(Cc1ccncc1)NCC[C@H]1CC[C@@H](NC(=O)Nc2ccc(Cl)cc2)[C@@H](CO)O1`, the inhibition was 0.092% (inactive).

With `COCC(=O)N(C)C[C@H]1Oc2cc(C#CC3CCCC3)ccc2S(=O)(=O)N([C@H](C)CO)C[C@@H]1C`, the inhibition was -1.42% (inactive).

On to `O=C(NCC[C@H]1CC[C@H](NC(=O)C2CC2)[C@@H](CO)O1)c1cc(Cl)cc(Cl)c1`, for which the inhibition was -0.0835% (inactive).

Consider `O=C(N[C@H]1CC[C@@H](CCNS(=O)(=O)c2ccccc2)O[C@@H]1CO)c1cnccn1`, for which the inhibition is -0.078% (inactive).

In the case of `CCC(=O)Nc1ccc2c(c1)OC[C@@H](C)N(CC1CC1)C[C@H](C)[C@H](OC)CN(C)C2=O`, the inhibition is 0.102% (inactive).

Turning to `CO[C@@H]1CN(C)C(=O)c2cc(NC(C)=O)ccc2OC[C@H](C)N(Cc2ccccc2F)C[C@@H]1C`, the inhibition was -0.198% (inactive).

As to `CCCC#Cc1ccc2c(c1)O[C@@H](CN(C)CCC)[C@@H](C)CN([C@H](C)CO)S2(=O)=O`, the inhibition is -0.176% (inactive).

Take `O=C(Nc1ccc2c(c1)[C@@H]1C[C@H](CC(=O)N3CCOCC3)O[C@@H](CO)[C@@H]1O2)C1CCOCC1`: the inhibition was -1% (inactive).

On to `COCC(=O)Nc1ccc2c(c1)OC[C@H](C)N(C(=O)COC)C[C@@H](C)[C@H](OC)CN(C)C2=O`, for which the inhibition is -0.0515% (inactive).

For `C[C@@H]1CN([C@@H](C)CO)S(=O)(=O)c2ccc(C#Cc3ccncc3)cc2O[C@@H]1CN(C)S(=O)(=O)c1ccccc1`, the inhibition was -0.653% (inactive).

Regarding `CN(C)C(=O)C[C@@H]1CC[C@@H](NS(=O)(=O)c2ccccc2)[C@H](CO)O1`, the inhibition is -0.243% (inactive).

`CO[C@H]1CN(C)C(=O)c2cc(NS(C)(=O)=O)ccc2OC[C@H](C)N(C(=O)C2CCCC2)C[C@H]1C`: the inhibition was 0.272% (inactive).

Take `COCc1cn(CC[C@H]2CC[C@@H](NC(=O)Nc3ccc(OC)cc3)[C@@H](CO)O2)nn1`: the inhibition is 0.176% (inactive).

With `COc1ccccc1CNC(=O)C[C@@H]1C[C@H]2c3cc(NC(=O)CN(C)C)ccc3O[C@H]2[C@@H](CO)O1`, the inhibition is -0.208% (inactive).

For `COc1cccc(C(=O)Nc2ccc3c(c2)OC[C@H](C)NC[C@H](C)[C@H](OC)CN(C)C3=O)c1`, the inhibition is -0.351% (inactive).

For `CO[C@@H]1CN(C)C(=O)c2cc(NC(=O)C3CC3)ccc2OC[C@@H](C)N(C(=O)c2ccncc2)C[C@H]1C`, the inhibition was 0.284% (inactive).

`CO[C@H]1CN(C)C(=O)c2ccc(NS(=O)(=O)c3ccccc3C)cc2OC[C@H](C)NC[C@H]1C`: the inhibition was -0.186% (inactive).

Take `Cc1ccc(S(=O)(=O)N[C@H]2CC[C@H](CC(=O)O)O[C@H]2CO)cc1`: the inhibition was -0.244% (inactive).

`CO[C@@H]1CN(C)C(=O)c2cc(NS(=O)(=O)CC(F)(F)F)ccc2OC[C@@H](C)N(Cc2ccccn2)C[C@H]1C`: the inhibition is 0.0375% (inactive).

With `C[C@@H]1CN([C@H](C)CO)S(=O)(=O)c2ccc(-c3ccncc3)cc2O[C@@H]1CN(C)C(=O)CN(C)C`, the inhibition is 0.556% (inactive).

Consider `Cc1ccc(S(=O)(=O)NCC[C@H]2CC[C@@H](NS(=O)(=O)c3ccccc3Cl)[C@H](CO)O2)cc1`, for which the inhibition was 0.263% (inactive).

Regarding `COc1cccc(S(=O)(=O)Nc2ccc3c(c2)C(=O)N(C)C[C@@H](OC)[C@H](C)CN(C(=O)Cc2cccnc2)[C@H](C)CO3)c1`, the inhibition is 0.018% (inactive).

`COc1ccc(CNC(=O)C[C@@H]2CC[C@H](NC(=O)c3cccc(F)c3)[C@H](CO)O2)cc1`: the inhibition was 0.0345% (inactive).

In the case of `C[C@@H]1CN([C@@H](C)CO)S(=O)(=O)c2ccc(C#Cc3ccccc3)cc2O[C@@H]1CN(C)C(=O)C1CC1`, the inhibition is -0.265% (inactive).

With `COc1ccccc1-c1cn(CC[C@H]2CC[C@@H](NC(=O)CCN3CCCCC3)[C@@H](CO)O2)nn1`, the inhibition is -0.639% (inactive).

Consider `C/C=C/c1ccc2c(c1)O[C@@H](CN(C)C(=O)Cc1ccccc1)[C@H](C)CN([C@@H](C)CO)S2(=O)=O`, for which the inhibition was 0.0005% (inactive).

Regarding `CCC(=O)N(C)C[C@H]1Oc2cc(C#CCC(C)C)ccc2S(=O)(=O)N([C@H](C)CO)C[C@H]1C`, the inhibition is -0.831% (inactive).

For `C[C@@H]1CN([C@@H](C)CO)C(=O)Cc2cc(NC(=O)CCCCCC(=O)Nc3ccccc3N)ccc2O[C@H]1CN(C)C(=O)Nc1ccc(C(F)(F)F)cc1`, the inhibition is 0.304% (inactive).

Turning to `CO[C@@H]1CN(C)C(=O)c2cc(NC(C)=O)ccc2OC[C@H](C)N(Cc2ccccn2)C[C@H]1C`, the inhibition is 0.0735% (inactive).

Regarding `O=S(=O)(N[C@@H]1CC[C@H](CCn2cc(C3(O)CCCC3)nn2)O[C@@H]1CO)c1ccc(Cl)cc1`, the inhibition is 0.461% (inactive).

Regarding `O=C(NCC[C@@H]1CC[C@H](NC(=O)C2CC2)[C@@H](CO)O1)c1cc(Cl)cc(Cl)c1`, the inhibition is 0.406% (inactive).

As for `C[C@@H](NC(=O)C[C@@H]1C=C[C@@H](NC(=O)CN2CCOCC2)[C@H](CO)O1)c1ccccc1`, the inhibition is 0.081% (inactive).

Turning to `O=C(C[C@H]1CC[C@H](NC(=O)C2CCC2)[C@@H](CO)O1)Nc1nccs1`, the inhibition was 0.192% (inactive).

Consider `O=C(C[C@H]1C[C@H]2c3cc(NS(=O)(=O)c4ccc(F)cc4)ccc3O[C@H]2[C@H](CO)O1)NCc1cc(F)ccc1F`, for which the inhibition is -0.236% (inactive).

As for `CCCNC(=O)C[C@H]1C[C@@H]2c3cc(NC(=O)C4CCOCC4)ccc3O[C@@H]2[C@H](CO)O1`, the inhibition was 0.074% (inactive).

On to `C[C@H](O)C#Cc1ccc2c(c1)O[C@H](CN(C)Cc1ccccn1)[C@H](C)CN([C@H](C)CO)S2(=O)=O`, for which the inhibition is 1.79% (inactive).

With `CO[C@@H](CN(C)C(=O)c1cnccn1)[C@H](C)CN([C@H](C)CO)S(=O)(=O)c1ccc(C)cc1`, the inhibition is 0.027% (inactive).

With `CS(=O)(=O)Nc1ccc2c(c1)[C@H]1C[C@H](CC(=O)NC3CCCC3)O[C@@H](CO)[C@H]1O2`, the inhibition is -0.18% (inactive).

Take `O=C(C[C@H]1C=C[C@@H](NC(=O)Nc2cc(F)ccc2F)[C@@H](CO)O1)NCc1ccc2c(c1)OCO2`: the inhibition was -0.0695% (inactive).

With `CC(=O)N[C@H]1CC[C@H](CCNC(=O)C2CC2)O[C@H]1CO`, the inhibition is 0.591% (inactive).

For the origin of these results see PubChem BioAssay AID624101 (Broad Institute, 2012).
